TDP1 cell noCPT: qHTS for Inhibitors of human tyrosyl-DNA phosphodiesterase 1 (TDP1): qHTS in cells in absence of CPT. Potency, µM (titrated, usually from 46.2 µM), for the others: at the top dose activity change, negative = growth inhibition, most hits filed as inhibitors. actives 15% (n = 420,000). DT40 Tdp1-/- hTDP1 cells, no CPT, ATP luminescence, 48 h; note: potency is the fitted concentration of half-maximal effect; nearly all actives have a fitted effect of over 55% in size
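Chicken DT40 Tdp1-/- cells stably complemented with human TDP1 were seeded at 400 cells/well with DMSO in place of 20 nM camptothecin. After compound pinning, cells grew at least 48 hr at 37 °C; viability read by CellTiter-Glo luminescence.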
TDP1 cell CPT: DT40-hTDP1 cell growth loss with CPT | chicken DT40 Tdp1-/-;hTDP1 cells + 20 nM CPT, ATP luminescence, 48 h | Potency, µM (doses to about 46.2 µM), for the others: at the highest dose activity change, negative = growth inhibition, actives largely listed as inhibitors | actives 12% (n = 420,000) | AID 686979; note: potency is the fitted concentration of half-maximal effect; nearly all actives have a fitted effect of over 55% in size
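Cell growth measured by CellTiter-Glo luminescence after a minimum 48 h, 37 C compound exposure with 20 nM CPT in Tdp1-knockout DT40 cells stably expressing hTDP1, seeded 400/well; qHTS titration format.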
HT1080 IDH1KD tx: kills HT-1080 cells with IDH1 knockdown; HT-1080 IDH1 knockdown viability, ATP luminescence, 48 h; Potency, µM (doses to about 46.1 µM), for inactives: at the top dose activity, negative = toxicity, most hits filed as cytotoxic; actives 2% (n = 360,000); AID 686971;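 note: potency is the fitted concentration of half-maximal effect; 0% = DMSO wells and -100% = cell-free medium wells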
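Luminescent ATP read-out (CellTiter-Glo, 10 min at room temperature) after 48 h compound exposure at 37 °C gave viability of IDH1-knockdown HT-1080 cells. Activity was normalised to DMSO and cell-free wells, then fitted as concentration-response curves.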
IL1B secr inh: inhibitors of inflammasome signaling (IL-1 beta secretion) | THP-1 LPS/ATP IL-1B secretion, AlphaLISA, 16 h; hits give low values | activity change, % at 57.5 µM | actives 4.7% (n = 360,000); in the data active = activity change below about -50%; inconclusive = mostly about -30% to -49%
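Secreted IL-1B measured by AlphaLISA bead assay after 16 h compound exposure of THP-1 cells; compounds (final up to 57.5 uM) added 1 h before LPS (250 ng/mL) and ATP (1.25 mM) stimulation; lower signal means less secretion.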
HT1080-NT tox: kills 2HG-producing HT-1080-NT fibrosarcoma cells; HT-1080-NT fibrosarcoma viability, CellTiter-Glo ATP luminescence, 48 h; AID 686970; actives 1.6% (n = 360,000); Potency, µM (series often up to 46.1 µM), for the others: top-dose activity, negative = less viability, actives largely listed as cytotoxic;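 note: NT is the 2HG producing partner of a matched IDH1 knockdown line; potency is the fitted concentration of half-maximal effect; 0% = DMSO-treated cells and -100% = media-only wells without cells; nearly all actives have a fitted effect of over 55% in size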
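Read-out is CellTiter-Glo luminescence after 10 minutes at room temperature, following 48 hours' compound treatment of HT-1080-NT cells (750 cells/well, RPMI, 5% FBS, 37 degrees C).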
ELG1 DNA repair: blocks ELG1-dependent DNA repair in HEK293T cells. HEK293T ELG1-luciferase reporter, luminescence, 16 h; DNA damage induced by 5-fluorouridine. Potency, µM (doses to about 46.1 µM), without a hit: at the top dose activity change, negative = inhibition, hits mostly inhibitors. actives 2.3% (n = 330,000). AID 504467; note: potency is the fitted concentration of half-maximal effect; nearly all actives have a fitted effect of over 55% in size
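5-Fluorouridine DNA damage + compound/DMSO, 2,000 cells/well, 16 h, 37 °C/5% CO2. ONE-Glo, 30 min RT, luminescence. Readout = decrease in reporter signal.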
* hit, by the source's call; ? = inconclusive; . = not tested or not shown; [ ] = dose if it differs, or a comment. Compounds with a hit are over-represented: about 19% of the library has one in this group of screens. Unless noted, calls come from the whole dose curve; as a rule, active = well fitted curve in the direction sought with a large enough effect; inconclusive = small, poorly fitted or top-dose-only effect, or another doubt; inactive = no such curve, though single readings can be large; an effect the other way counts as inactive or inconclusive. Unless noted, % is set by controls: 0 for no effect and ±100 for the full control effect.

SMILES	TDP1 cell noCPT	TDP1 cell CPT	HT1080 IDH1KD tx	IL1B secr inh	HT1080-NT tox	ELG1 DNA repair
CCCc1c(O)nc(SCCN(CCC)CCC)[nH]c1=O	0.8%	-23.2%	-9.3%	-3.2	-8.9%	5.3%
Cc1ccccc1N(CC(=O)NCCc1ccccc1)C(=O)c1csnn1	-6.0%	-4.5%	9.5%	-6.2	7.1%	-0.7%
CCOc1cccc(C(=O)NC(=S)Nc2ccc3c(c2)OCCO3)c1	?	-15.6%	14.4%	-53.6*	18.0%	?
CN(CC(=O)Nc1cccc(F)c1)C(=O)c1cn(-c2ccccc2)nc1-c1ccc(F)cc1	?	?	-25.8%	-24.9	-20.6%	-6.1%
Oc1ccc(Nc2nc(-c3ccccc3)nc3ccccc23)cc1	?	?	?	-93.7*	?	?
Cn1nnnc1SCC(=O)NC(=O)Cc1ccccc1	6.51µM*	11.6µM*	1.6%	40.6	3.4%	-5.0%
CCOC(=O)c1c(C)[nH]c(C)c1S(=O)(=O)N1CCC(C(=O)Nc2ccc(C)cn2)CC1	3.6%	18.4%	.	.	.	.
Cc1cccc2sc(NC(=O)C3c4ccccc4Oc4ccccc43)nc12	?	11.6µM*	?	-4.5	-24.6%[9.24 µM]	?
CC(=O)Nc1ccc(C2=NNC(=Nc3cccc(S(=O)(=O)N(C)C)c3)SC2)cc1	5.8µM*	6.51µM*	?	-79.4*	?	?
Cn1nc(C(=O)Nc2nc3ccccc3[nH]2)c2ccccc2c1=O	16.4µM*	18.4µM*	8.8%	-15.4	12.0%	17.8%
O=C(CCc1c[nH]c2ccccc12)NC(Cc1ccccc1)C(=O)O (stereo not given)	14.8%	-2.2%	9.1%	-1.6	22.6%	13.8%
CNS(=O)(=O)c1cc(-c2nnc(Nc3ccc(NC(C)=O)cc3)c3ccccc23)ccc1C	18.4µM*	16.4µM*	-9.4%	?	0.5%	-40.1%
N#Cc1ccc(-c2cccs2)nc1SCc1cccnc1	0.411µM*	0.517µM*	?	92.8	?	23.7%
Cc1ccc(-n2nnnc2SCC(=O)Nc2cccc(NC(=O)c3ccco3)c2)cc1C	16.4µM*	?	-26.3%	146.3	-15.2%	?
CC1CC(C)CN(C(=O)CSC2=Nc3ccccc3C3=NC(Cc4c[nH]c5ccccc45)C(=O)N23)C1 (stereo not given)	16.4µM*	?	-10.3%	-12.9	-7.0%	-18.1%
Cc1cc(NC(=O)c2ccc(S(=O)(=O)N3CCCC3)cc2)nc2c1c(=O)oc1ccccc12	10.3µM*	7.31µM*	3.7%	2.2	3.3%	?
Cc1csc(NC(=O)CCCNC(=O)c2ccc(Cl)cc2)n1	-21.9%	-2.5%	-1.4%	119.6	-0.5%[9.24 µM]	?
CCn1ncc(NC(=S)NCCc2ccc(OC)c(OC)c2)c1C(N)=O	-24.0%	0.1%	2.4%	24.1	2.5%	-5.4%
Cc1nc([N+](=O)[O-])cn1-c1nc2ccccn2c1[N+](=O)[O-]	-2.9%	42.6%	11.7%	6.2	10.0%	-4.8%
Cc1noc2ncnc(N3CCCC(C(=O)Nc4cccc(C(F)(F)F)c4)C3)c12 (stereo not given)	18.4µM*	14.6µM*	.	.	.	.
CCOC(=O)c1c(NC(=O)c2nc(SC)ncc2Cl)sc(C)c1C	-0.9%	6.2%	.	.	.	.
Cc1ccc(N(CC(=O)Nc2ccc(C)c(F)c2)S(=O)(=O)c2c(C)n[nH]c2C)cc1	?	-26.3%	.	.	.	.
CC1(C(=O)NS(=O)(=O)c2cccc(OC(F)F)c2)CCN1C(=O)Cc1cccs1 (stereo not given)	6.1%	-9.1%	-0.1%	26.7	15.6%	.
COC(=O)[C@]12CCCCC=C1N(Cc1ccc(Cl)cc1Cl)C(=O)[C@H](CC(=O)NCCCN1CCCC1=O)C2	?	?	-0.9%	-18.2	-10.6%	.
CCCCC1OC23CCCCC2C(C#N)(C#N)C1(C#N)C(=N)O3 (stereo not given)	6.51µM*	6.51µM*	5.8%	-101.8*	6.9%	1.6%
SMILES	TDP1 cell noCPT	TDP1 cell CPT	HT1080 IDH1KD tx	IL1B secr inh	HT1080-NT tox	ELG1 DNA repair
COc1ccc(NC(=O)CC2C(=O)N(c3cccc(OC)c3)C(=O)N2CCc2cccs2)cc1 (stereo not given)	20.6µM*	?	.	.	.	.
CCCCC(=NCCc1c(C)[nH]c2ccccc12)C1=C(O)CC(c2ccccc2)CC1=O (stereo not given)	5.17µM*	5.8µM*	9.2µM*	?	?	?
COc1ccccc1CNC(=O)Nc1nc(C(N)C(C)C)cs1 (stereo not given)	?	?	?	-50.9*	?	.
COc1c(/C=N/NC(=O)[C@H]2C[C@@H]2c2ccccc2)c(CCN(C)C(C)=O)cc2c1OCO2	-15.8%	-16.1%	-5.0%	-9.0	-11.6%	13µM*
CCCCC(CC)CCC(CC(C)C)OS(=O)(=O)O (stereo not given)	0.7%	8.0%	.	.	.	.
O=C(CCc1ccccc1)Nc1ccccc1[N+](=O)[O-]	1.5%	-2.0%	19.6%	3.7	22.8%	?
CCN(C[C@H]1N[C@@](Cc2ccccc2)(C(=O)OC)[C@H]2C(=O)N(Cc3ccccc3)C(=O)[C@@H]12)S(=O)(=O)c1ccccc1	23.1µM*	?	6.7%	-13.1	4.2%	-8.1%
CCOC(=O)[C@]12CCCC=C1N(Cc1ccc(Cl)cc1Cl)C(=O)[C@H](CC(=O)NCC1CCCCC1)C2	?	23.1µM*	?	-62.4*	?	.

Assay outcomes from PubChem BioAssay.
